This experiment has as its system Zika virus NS2B-NS3 protease. As to the kind of experiment: Primary screen GU AMC qHTS for Zika virus inhibitors (AID 1347154). Also: nearly all actives have a fitted effect of over 70% in size. To be noted: Zika NS2B-NS3 unlinked protease, AMC fluorogenic substrate; series mostly up to 54.1 µM. An outline of the steps:
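Unlinked Zika NS2B hydrophilic domain–NS3 protease complex at 25 nM in 10 mM Tris-HCl pH 8.0, 0.01% Tween 20, with an AMC peptide substrate. Fluorescence change (340/450 nm) over 15 min at room temperature, normalized to controls, fitted to 4-parameter Hill.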
(In general: In qHTS, concentration-response curves come from the screen itself.)

SMILES strings stand for the structures. Inconclusive results are not listed. Where a call stands in place of a potency, no number is given. Calls of active or inactive are those of the source. Calls follow the shape of the dose curve; as a rule, active = well fitted inhibition curve with a large enough effect; inconclusive = small, poorly fitted or top-dose-only effect; inactive = flat fitted curve, though single readings scatter.

Turning to `Cc1c(CCOc2ccc(C(=O)O)cc2)c2cc(Cl)ccc2n1C(c1ccccc1)c1ccccc1`, the Potency entry is “inactive”.

Take `O=C(Nc1ccc(F)c(C(F)(F)F)c1)Nc1nnc(-c2ccncc2)s1`: the Potency entry was “inactive”.

For `CN(C(=O)c1ccc(F)cc1C(F)(F)F)C1CCN(c2nnc(-c3ccnn3C)c3ccccc23)CC1`, the Potency entry is “inactive”.

In the case of `Nc1nccc(-c2ccc3noc(-c4ccc(Cl)cc4)c3c2)n1`, the Potency entry was “inactive”.

As to `Cc1cc(Nc2nc(N[C@@H](C)c3ncc(F)cn3)ncc2Cl)n[nH]1`, the Potency entry was “inactive”.

As for `NC(=O)C1CCCc2c1[nH]c1ccc(Cl)cc21` (stereo not drawn), the Potency result was “inactive”.

In the case of `Cc1cc(-c2ccc(CC(=O)Nc3ccc(-c4cccnc4)cc3)cc2)ccn1`, the Potency entry was “inactive”.

Take `C[C@H](NC(=O)Cc1cc(F)cc(F)c1)C(=O)N[C@@H]1C(=O)N(C)c2ccccc2-c2ccccc21`: the Potency result was “inactive”.
